This passage reports outcome and AC50 results from PubChem BioAssay (EPA / NIEHS).

Calls of active or inactive are those of the source. How the source made its calls: active means hit-call score of the fitted dose curve at least 0.9, where 1 is the maximum; inactive means score below 0.9.

Conditions in all cases: mRNA level, 48 h; actives raise or lower the signal
Read-out in assay [1]: Glutathione S-transferase M3 (GSTM3), GSTM3 (gene 2947)
Nature of the assay: LTEA_HepaRG_GSTM3: Life Technologies and Expression Analysis (LTEA) Assay for Glutathione S-transferase M3 (GSTM3) using HepaRG (AID 2283501). The essentials:
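qRT-PCR read-out of GSTM3 transcript, normalized to three housekeeping genes, from human HepaRG cells after 48 h chemical exposure. Eight-point half-log series, top 100 uM, 0.5% DMSO vehicle; gain or loss fitted relative to DMSO baseline.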

Read-out in assay [2]: Heat shock 70 kDa protein 1 (HSPA1A), gene 3303
Nature of the assay: LTEA_HepaRG_HSPA1A: Life Technologies and Expression Analysis (LTEA) Assay for Heat shock 70 kDa protein 1 (HSPA1A) using HepaRG (AID 2283502). The essentials:
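HSPA1A expression measured by qRT-PCR with ACTB/GAPDH/POLR2A normalization; curves fitted in both directions relative to DMSO vehicle. Exposure: 48 h in HepaRG cells, duplicate 8-point half-log series from 100 uM, 0.5% DMSO, serum-free induction medium.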

Read-out in assay [3]: Hypoxia-inducible factor 1-alpha (Homo sapiens) (UniProt Q16665)
Nature of the assay: LTEA_HepaRG_HIF1A: Life Technologies and Expression Analysis (LTEA) Assay for Hypoxia-inducible factor 1 (HIF1A) Trancription factor using HepaRG (AID 2283503). The essentials: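 HIF1A transcript level read by qRT-PCR (ACTB, GAPDH, POLR2A normalization) after 48 h chemical exposure of HepaRG cultures. Eight half-log concentrations, top 100 uM, 0.5% DMSO vehicle, duplicates; bidirectional curve fit against DMSO baseline.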

Read-out in assay [4]: 3-Hydroxy-3-Methylglutaryl-CoA Synthase 2 (HMGCS2), HMGCS2 (gene 3158)
Nature of the assay: LTEA_HepaRG_HMGCS2: Life Technologies and Expression Analysis (LTEA) Assay for 3-Hydroxy-3-Methylglutaryl-CoA Synthase 2 (HMGCS2) using HepaRG (AID 2283504). In outline:
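qRT-PCR read-out of HMGCS2 transcript, normalised to three housekeeping genes, in HepaRG cells after 48 h chemical exposure. Eight-point curves from 100 uM, half-log dilutions, 0.5% DMSO vehicle; gain or loss fitted relative to DMSO baseline.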

Read-out in another assay: HGF (gene 3082)
Nature of the assay: LTEA_HepaRG_HGF: Life Technologies and Expression Analysis (LTEA) Assay for Hepatocyte Growth Facto (HGF) using HepaRG (AID 2283505). The essentials:
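HepaRG, 48 h dosing, 8-pt half-log series from 100 uM in 0.5% DMSO, duplicates. Readout: TaqMan qRT-PCR of HGF mRNA, housekeeping-normalized; bidirectional curve fit vs DMSO baseline.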

Read-out in assay [5]: Insulin Like Growth Factor 1 (IGF1), IGF1 (gene 3479)
Nature of the assay: LTEA_HepaRG_IGF1: Life Technologies and Expression Analysis (LTEA) Assay for Insulin Like Growth Factor 1 (IGF1) using HepaRG (AID 2283506). In outline: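 Expression measured by TaqMan qRT-PCR on a Fluidigm array, with three housekeeping genes for normalisation, after 48 h treatment of HepaRG cells. Top concentration 100 uM with half-log steps, 0.5% DMSO vehicle, bidirectional fit.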

Read-out in assay [6]: Intercellular Adhesion Molecule 1 (ICAM1), ICAM1 (gene 3383)
Nature of the assay: LTEA_HepaRG_ICAM1: Life Technologies and Expression Analysis (LTEA) Assay for Intercellular Adhesion Molecule 1 (ICAM1) using HepaRG (AID 2283507). In outline:
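HepaRG, 48 h exposure, 8-pt half-log series from 100 uM, 0.5% DMSO vehicle, duplicates. Readout: TaqMan qRT-PCR mRNA, housekeeping-normalized (ACTB/GAPDH/POLR2A). Bidirectional curve fit vs DMSO baseline.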

Read-out in assay [7]: Insulin-like growth factor-binding protein 1 (IGFBP1), IGFBP1 (gene 3484)
Nature of the assay: LTEA_HepaRG_IGFBP1: Life Technologies and Expression Analysis (LTEA) Assay for Insulin-like growth factor-binding protein 1 (IGFBP1) using HepaRG (AID 2283508). The essentials:
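qRT-PCR mRNA read-out (TaqMan, Fluidigm array), normalised to three housekeeping genes; HepaRG cells, 48 h exposure, 8-pt half-log series from 100 uM, 0.5% DMSO vehicle; bidirectional curve fit vs DMSO baseline.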

Read-out in assay [8]: Interleukin 6 (IL6), IL6 (gene 3569)
Nature of the assay: LTEA_HepaRG_IL6: Life Technologies and Expression Analysis (LTEA) Assay for Interleukin 6 (IL6) using HepaRG (AID 2283509). The essentials: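 Changes in IL6 mRNA, up or down relative to 0.5% DMSO controls, were derived from concentration-response curves in human HepaRG cells treated for 48 h at up to 100 uM, with ACTB, GAPDH and POLR2A as normalizers.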

Read-out in assay [9]: Interleukin 6 Receptor (IL6R), IL6R (gene 3570)
Nature of the assay: LTEA_HepaRG_IL6R: Life Technologies and Expression Analysis (LTEA) Assay for Interleukin 6 Receptor (IL6R) using HepaRG (AID 2283510). In outline: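 IL6R transcript level by qRT-PCR after 48 h chemical exposure (8-point, half-log, max 100 uM, 0.5% DMSO vehicle) of HepaRG cells in serum-free induction medium. Normalized to three housekeeping genes; curves fitted in both directions relative to DMSO.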

Read-out in assay [10]: Potassium channel subfamily K member 1 (KCNK1), KCNK1 (gene 3775)
Nature of the assay: LTEA_HepaRG_KCNK1: Life Technologies and Expression Analysis (LTEA) Assay for Potassium channel subfamily K member 1 (KCNK1) using HepaRG (AID 2283511). In outline: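 Human HepaRG cultures receive test chemicals for 48 h in 0.5% DMSO, top concentration 100 uM with half-log dilutions. Induction or suppression of KCNK1 mRNA relative to DMSO is derived by bidirectional fitting of qRT-PCR data.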

Read-out in assay [11]: Keratin 19 (KRT19), KRT19 (gene 3880)
Nature of the assay: LTEA_HepaRG_KRT19: Life Technologies and Expression Analysis (LTEA) Assay for Keratin 19 (KRT19) using HepaRG (AID 2283512). The essentials:
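HepaRG, 48 h chemical exposure, 8-pt half-log CRC from 100 uM, 0.5% DMSO vehicle, duplicates. Readout: TaqMan qRT-PCR of KRT19 mRNA, housekeeping-normalized (ACTB/GAPDH/POLR2A). Bidirectional fit vs DMSO baseline.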

Read-out in assay [12]: JUN Transcription Factor, JUN (gene 3725)
Nature of the assay: LTEA_HepaRG_JUN: Life Technologies and Expression Analysis (LTEA) Assay for JUN Transcription Factor using HepaRG (AID 2283513). The essentials:
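mRNA measured by TaqMan qRT-PCR after 48 h chemical exposure of HepaRG cultures; normalization to three housekeeping genes. Duplicate eight-point half-log curves from 100 uM in 0.5% DMSO; gain or loss fitted against DMSO baseline.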

Read-out in assay [13]: MicroRNA 122 (MIR122), gene 406906
Nature of the assay: LTEA_HepaRG_MIR122: Life Technologies and Expression Analysis (LTEA) Assay for MicroRNA 122 (MIR122) using HepaRG (AID 2283516). Further: the transcript read is the microRNA miR-122. In outline:
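Expression measured by microfluidic qRT-PCR with three housekeeping genes for normalisation, after 48 h treatment of HepaRG cultures. Eight concentrations (top 100 uM, half-log steps, 0.5% DMSO vehicle) in duplicate; gain or loss fitted relative to vehicle.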

Read-out in assay [14]: matrix metalloproteinase-10 (MMP10), MMP10 (gene 4319)
Nature of the assay: LTEA_HepaRG_MMP10: Life Technologies and Expression Analysis (LTEA) Assay for matrix metalloproteinase-10 (MMP10) using HepaRG (AID 2283517). The essentials: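 In differentiated HepaRG cultures kept in 0.5% DMSO, test chemicals act for 48 h over an eight-point range with a top dose of 100 uM. Expression is then quantified by TaqMan RT-PCR against ACTB, GAPDH and POLR2A.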

Read-out in another assay: MYC, MYC (gene 4609)
Nature of the assay: LTEA_HepaRG_MYC: Life Technologies and Expression Analysis (LTEA) Assay for MYC using HepaRG (AID 2283518). In outline:
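qRT-PCR read-out of MYC transcript (Fluidigm TaqMan, housekeeping-normalized) after 48 h chemical exposure of HepaRG cells; eight concentrations, top 100 uM, half-log steps. Bidirectional curve fitting against 0.5% DMSO vehicle baseline.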

Read-out in assay [15]: matrix metalloproteinase-3 (MMP3), MMP3 (gene 4314)
Nature of the assay: LTEA_HepaRG_MMP3: Life Technologies and Expression Analysis (LTEA) Assay for matrix metalloproteinase-3 (MMP3) using HepaRG (AID 2283519). The essentials: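 Human liver HepaRG cultures received chemicals (top concentration 100 uM, 0.5% DMSO) for 48 h in duplicate. MMP3 mRNA induction or loss was then assessed via TaqMan qRT-PCR with housekeeping-gene normalisation.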

Read-out in assay [16]: Paternally Expressed 10 (PEG10), PEG10 (gene 23089)
Nature of the assay: LTEA_HepaRG_PEG10: Life Technologies and Expression Analysis (LTEA) Assay for Paternally Expressed 10 (PEG10) using HepaRG (AID 2283520).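 On AC50: differentiated HepaRG human liver cells in serum-free induction medium with 0.5% DMSO; PEG10 transcript by qRT-PCR normalised to ACTB GAPDH and POLR2A.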 The essentials:
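PEG10 transcript measured by Fluidigm qRT-PCR, normalized to three housekeeping genes, in HepaRG cells treated 48 h (highest 100 uM, half-log steps, 0.5% DMSO vehicle). Cells plated 48 h before switching to serum-free induction medium.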

Read-out in assay [17]: Lipoprotein lipase (LPL), LPL (gene 4023)
Nature of the assay: LTEA_HepaRG_LPL: Life Technologies and Expression Analysis (LTEA) Assay for Lipoprotein lipase (LPL) using HepaRG (AID 2283515). The essentials:
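Concentration-response testing used half-log steps from 100 uM in 0.5% DMSO on human HepaRG cells, 48 h, duplicate wells. Phenobarbital 1 mM served as induction control; LPL mRNA was normalized to ACTB, GAPDH, POLR2A.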

Chain of Hypoxia-inducible factor 1-alpha (Homo sapiens) (Q16665 whole entry, looked up): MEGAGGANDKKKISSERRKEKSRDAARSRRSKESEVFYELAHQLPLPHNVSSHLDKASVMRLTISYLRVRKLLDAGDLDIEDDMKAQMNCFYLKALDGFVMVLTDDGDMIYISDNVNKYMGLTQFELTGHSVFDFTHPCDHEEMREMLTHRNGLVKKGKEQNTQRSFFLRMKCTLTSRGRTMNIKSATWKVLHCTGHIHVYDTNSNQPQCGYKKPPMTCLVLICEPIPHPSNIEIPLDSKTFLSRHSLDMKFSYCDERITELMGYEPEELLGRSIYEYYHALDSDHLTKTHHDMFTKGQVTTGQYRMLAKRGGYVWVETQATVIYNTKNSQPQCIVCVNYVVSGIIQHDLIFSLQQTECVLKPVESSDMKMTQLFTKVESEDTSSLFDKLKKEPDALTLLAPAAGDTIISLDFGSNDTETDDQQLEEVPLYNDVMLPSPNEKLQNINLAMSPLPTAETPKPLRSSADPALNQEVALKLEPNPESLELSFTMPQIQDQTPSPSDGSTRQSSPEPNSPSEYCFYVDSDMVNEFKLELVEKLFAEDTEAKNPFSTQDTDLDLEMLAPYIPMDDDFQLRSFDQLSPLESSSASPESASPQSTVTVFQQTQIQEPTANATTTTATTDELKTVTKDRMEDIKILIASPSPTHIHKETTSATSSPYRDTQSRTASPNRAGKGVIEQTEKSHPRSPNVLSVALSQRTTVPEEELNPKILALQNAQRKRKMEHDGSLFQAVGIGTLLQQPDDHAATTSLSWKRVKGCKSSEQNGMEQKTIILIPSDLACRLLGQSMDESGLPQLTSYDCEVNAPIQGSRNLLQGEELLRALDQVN

Turning to `ClC(Cl)(Cl)c1ccccc1`, the result (in [1]; in assay [2]; in assay [3]; in [4]; with HGF (gene 3082); in assay [5]) was inactive. For the same compound, the compound was called inactive in assay [6], in assay [7], in assay [8], in assay [9], in [10] and in [11]. Moreover, the outcome is “inactive” in assay [12]; “inactive” in [13]; “inactive” in assay [14]; “inactive” with MYC, MYC (gene 4609); “inactive” in [15]; “inactive” in assay [16].

The AC50 is the concentration at which the activity in the assay is half-maximal. As for `CC(Cc1ccc(OCC(=O)O)cc1)NCC(O)c1csc(C(F)(F)F)n1` (centres undefined), the compound was classed as inactive (in [1]; in [2]; in assay [3]; in assay [4]; with HGF (gene 3082); in assay [5]). Further, the compound was called inactive in assay [6], in [7], in assay [8], in assay [9], in [10] and in assay [12]. The outcome in assay [17] is “inactive”; in assay [13], “inactive”; in assay [14] it was “inactive”; with MYC, MYC (gene 4609) it was “inactive”; in [15], “inactive”. In addition, the AC50 was 0.138 µM (active) in assay [11] and 0.0862 µM (active) in assay [16].

In the case of `ClC1=C(Cl)C2(Cl)C3C(Cl)C(Cl)CC3C1(Cl)C2(Cl)Cl` (centres undefined), the compound was classed as inactive (in [1]; in [2]; with HGF (gene 3082); in [6]; in assay [7]; in assay [8]). For the same compound, the compound was called inactive in assay [9], in [10], in assay [11], in assay [12], in assay [13] and in [14]. The AC50 in assay [3] was 4.98 µM (active); in assay [4], 31.7 µM (active); in assay [5] it was 23.5 µM (active); with MYC, MYC (gene 4609), 50 µM (active); in assay [15] it was 23.6 µM (active); in assay [16], 2.31 µM (active).

With `c1ccc(OP(Oc2ccccc2)Oc2ccccc2)cc1`, the result (in assay [1]; in assay [2]; in assay [3]; in assay [4]; with HGF (gene 3082); in assay [5]) was inactive. Besides, the result in [6], in assay [7], in assay [8], in [9], in assay [10] and in assay [11] was inactive. For the same compound, the outcome is “inactive” in assay [12]; “inactive” in assay [13]; “inactive” in [14]; “inactive” with MYC, MYC (gene 4609); “inactive” in assay [15]; “inactive” in assay [16].

As for `CCCCN(CCCC)SN(C)C(=O)Oc1cccc2c1OC(C)(C)C2`, the compound was classed as inactive (in assay [1]; in assay [2]; in assay [3]; in assay [4]; with HGF (gene 3082); in assay [5]). In addition, the call in assay [6], in [7], in assay [8], in [9], in assay [10] and in [11] was inactive. The outcome was “inactive” in assay [12]; “inactive” in assay [13]; “inactive” in assay [14]; “inactive” with MYC, MYC (gene 4609); “inactive” in [15]; “inactive” in [16].

With `CCCN(CCC)c1c([N+](=O)[O-])cc(C(C)C)cc1[N+](=O)[O-]`, the AC50 in assay [1] is 3.04 µM (active); in assay [2] it was 16.7 µM (active); in assay [5], 71.1 µM (active); in assay [16] it was 43.3 µM (active). Moreover, the compound was classed as inactive (in assay [3]; in assay [4]; with HGF (gene 3082); in [6]; in assay [7]; in assay [8]). Moreover, the call in assay [9], in assay [10], in assay [11], in assay [12], in assay [13] and in [14] was inactive. Also, the outcome was “inactive” in the assay with MYC, MYC (gene 4609) and “inactive” in [15].
